Source: ChEMBL document CHEMBL4513216, “Probing the Open Global Health Chemical Diversity Library for Multistage-Active Starting Points for Next-Generation Antimalarials” (ACS Infect Dis, 2020)
The campaign covered roughly 65,000 compounds. About 2,100 (3.2%) showed an effect of 50% or more. The median lay at about -52%. This is one part of a sample in which strong results are shown more often than they occur.

Test system: Plasmodium falciparum
Assay: Screen against P. falciparum Asexual Blood Stage (ABS), at 5uM
Format: functional, Dd2
Details: tested at 5 uM

Compound	INHIBITION
Cc1cc(-c2cnc(N3CCC(O)CC3)nc2C(C)C)on1	13.7%
OC(CN1CCN(CCOCC(F)(F)F)CC1)c1ccccc1 (stereo not given)	-64.4%
Cn1nc(C2CCCN(Cc3ccc(F)c(F)c3)C2)c2nccnc21 (stereo not given)	23.4%
COc1ccc(C(=O)Nc2c(C(=O)N(C)C)nn(C)c2C)cc1	-64.8%
COCCC(=O)N1CCCC2(CCC(=O)N2CCOC)CC1 (stereo not given)	-122%
CN1CCN(Cc2ccccc2CNC(=O)c2ccc(Br)cc2)CC1	46.2%
CC1(C(=O)NCCc2ccc(F)cc2)CCOCC1	-16.2%
CCc1nc(CNCC2CCCN2c2cccnn2)cs1 (stereo not given)	58.7%
CCN1CCN2CCCN(S(=O)(=O)c3ccc(S(C)(=O)=O)cc3)C2C1=O (stereo not given)	20.7%
COc1ccc2nnc(CCCC(=O)NCCc3ccccn3)n2n1	-138%
COCC(=O)N1C[C@H]2CNC[C@@]2(C(=O)NCc2cc(C)n[nH]2)C1	4.75%
Cc1nn(C)c(N2CCOCC2)c1CNCc1ccc(CO)c(F)c1	-77.5%
COc1ccccc1-c1ncc(CN2CCCC(CCC(N)=O)C2)s1 (stereo not given)	-43.7%
CC(C)(CN1CCC(Cc2ccc(C(=O)O)cc2)C1)N1CCOCC1 (stereo not given)	-29.2%
CCNCCOc1ccc(-c2cc(N)nc3[nH]ccc23)cc1	51.3%
CCOCCNc1nc(C2CCCC2)nc2c1cnn2C	-129%
COC1CCN(C(=O)CCn2cccn2)CC1	53.1%
CC(C1CCN(Cc2ccccc2OC(F)F)CC1)N1CCOCC1 (stereo not given)	9.39%
COCCn1cncc1CN1CCCC(C)(c2ccccc2)C1 (stereo not given)	61.5%
c1ccc(-c2nc(CN3CCCCC3Cn3cncn3)co2)cc1 (stereo not given)	-87.1%
Cc1nc(CCNC(=O)c2cc(C(C)C)nn2C)sc1C	-66%
CC(C)CN1CCCC1c1ccc(C(=O)Nc2cc[nH]n2)s1 (stereo not given)	44.6%
CCc1cnc(N)nc1NCCc1ccc(OC)cc1OC	-6.25%
CCCC(C)NCc1cccnc1N1CCN(c2ccccn2)CC1 (stereo not given)	51.4%
Cc1cccc(C(C(=O)N(C)Cc2ccon2)N(C)C)c1 (stereo not given)	-2.4%
COC(=O)[C@@H]1C[C@H](NC(=O)c2cc(=O)[nH]c3ccc(C)cc23)CN1C	5.12%
CCOCC(O)CN1CCN(C(=O)c2ccc(N(C)C)nc2)CC1 (stereo not given)	-72.5%

Compound	INHIBITION
N#Cc1cccc(S(=O)(=O)N2CCCCC2CCN2CCCC2)c1 (stereo not given)	-4%
O=C(CCc1nccs1)N1CCN(c2ccccn2)CC1	-127%
Cc1noc(C)c1CN(C)CCC(=O)N1CCc2sccc2C1	-54.3%
Nc1cc(-c2cccs2)nn(CC(=O)N2CCc3ccccc32)c1=O	-13.9%
Cc1cc2c(N3CCC(N(C)CCc4cnn(C)c4)CC3)ncnc2s1	-30.9%
CN(C(=O)Nc1ccccn1)C1CCCN(c2ccccc2)C1=O (stereo not given)	13.9%
CC(=O)Nc1ccc(C(=O)N(C)Cc2ccc(F)cc2F)s1	-10.9%
O=C1N(Cc2cccc(F)c2F)CCCC1(O)CNCc1ccccc1 (stereo not given)	61.9%
CC(C)(CN1C[C@H](Nc2ncccn2)[C@@H](C2CC2)C1)N1CCOCC1	50.5%
Cc1cc(C)n(CC2CCCN2C(=O)c2ccc3[nH]cnc3c2)n1 (stereo not given)	-163%
Cc1cnn(CCNCCCOc2ccccc2)c1	-13.6%
CC(C)Nc1nc(N2CCCC2)nc2c1CCN(S(C)(=O)=O)CC2	51.5%
CCc1nccn1CCC(=O)N1C[C@@H]2CC[C@H]1CN(C(=O)N(C)C)C2	-28.8%
COc1ccc(-c2cccc(-c3ccn(CCCN(C)C)n3)c2)nn1	-18.6%
COC(=O)c1cccnc1N1CCC(Oc2cccc(F)c2)CC1	-23.9%
CCOc1ccc(N2CCCN=C2NC(=O)c2ccc(Cl)cc2)cc1	-71.7%
COCCN1CCC2(CC1)CCN(Cc1ccccn1)CC2	52.2%
Cc1cccc(C)c1OCC(C)Nc1nc(N)nc2c1CCNC2 (stereo not given)	67%
O=C1CCC2(CCCN(C(=O)c3cccnc3)CC2)N1 (stereo not given)	-40.9%
Cc1nc(CN2CCCC2Cn2cccn2)nc2ccccc12 (stereo not given)	55.5%
c1cnnc(N2CCCC2CNCc2nc3ccccc3o2)c1 (stereo not given)	-31.6%
CCN(Cc1ccco1)C(=O)C1=NN(c2ccccc2)C(=O)CN1	60.6%
COc1ccc(CN2CCOCC3(CCN(C4CCOCC4)C3)C2)cc1 (stereo not given)	61%
CCC1=NN2C(=N)C(=Cc3cccn3-c3ccc(Br)cc3)C(=O)N=C2S1	-87.5%
CCC(=O)N1CCCC1c1ccsc1 (stereo not given)	-72.1%
CN(Cc1ccco1)[C@@H]1CN(Cc2cnn(C)c2)[C@@H]2CCCO[C@H]12	27.3%
CC1(c2ccccc2)CCCN(Cc2nnc(-c3cccnc3)o2)C1 (stereo not given)	-119%

Compound	INHIBITION
CO[C@H]1CN(C)S(=O)(=O)[C@@]12CCN(Cc1ccccc1)C2	-53.8%
CS(=O)(=O)N1CCC2(CCN(C(=O)c3cccnc3)CC2)C1	-35.5%
Cc1n[nH]cc1CNC1CCN(c2ccc(F)cc2)CC1	-38.1%
c1cc(-c2ccc3c(c2)CCC32CCN(c3nncs3)CC2)co1	3.66%
CCc1cccc(N2CCC(NC(=O)c3ccncc3)CC2)c1	-62.9%
O=C(NCC(c1cccs1)N1CCOCC1)c1ccc(F)cc1Cl (stereo not given)	-46.5%
COc1cccc(CN2CCN(c3ccc4nncn4n3)C(C)C2)c1 (stereo not given)	-39.5%
CC(C)c1nc(C2CCCN(Cc3nnc(C4CC4)o3)C2)no1 (stereo not given)	-52.6%
CCS(=O)(=O)N1CCc2nc(N3CCCC3)nc(N(C)C)c2CC1	-19.4%
Cc1cc(NC(=O)CN2CCCC(Cn3nc(C)nc3C)C2)n(C)n1 (stereo not given)	54.5%
Cc1ccccc1-c1noc(CN2CCC(N3CCNC3=O)CC2)n1	-80.6%
CN(C)CC(C)(C)Cn1cnc(-c2ccccc2)c1-c1cccc(O)c1	50.9%
Cc1nn(C)c(C)c1C1CCCN1Cc1nc2ccccc2n1C (stereo not given)	1.9%
COc1ncccc1CNC(=O)c1ccco1	-16.5%
Cc1cnc(C(=O)N2CCC3(CCN3Cc3ccc(F)cc3)C2)cn1 (stereo not given)	-60.5%
CC(CN1CCCC1=O)NC(=O)c1ccc(C(F)(F)F)[nH]c1=O (stereo not given)	-73.3%
Cc1nnc(N2CCCC3(CN(Cc4ccc(F)cc4)CCO3)C2)o1 (stereo not given)	-65.4%
O=C1NCC2(CCCN(Cc3ccccc3F)C2)Oc2ccccc21 (stereo not given)	-20.4%
O=C(c1ccco1)N1CCCC2(CCN(c3nncs3)C2)C1 (stereo not given)	-157%
Cc1nc(CN2CCc3ncnc(C)c3CC2)cs1	-152%
COc1cc(OC)cc(N2CCC(NCc3cc[nH]n3)C2)c1 (stereo not given)	-39.5%
COCc1nn(C)c2c1CN(Cc1cnn(C)c1)CC2	-6.19%
Cc1cccc(CN2CCCC3(CCN(C4CCSCC4)C3)C2=O)c1 (stereo not given)	6.83%
COCC1c2nnn(C)c2CCN1C(=O)CCc1cccc(OC)c1 (stereo not given)	-85.3%
CN1CCCCCC1C(=O)N1CCCN(c2ccccc2)CC1 (stereo not given)	61.8%
Cn1cc(Cl)cc1C(=O)N1CCCN(Cc2cccs2)CC1	-60.9%
Cc1nc(COC[C@H]2CCC[C@]23CN(C2CCOC2)CCO3)cs1 (stereo not given in full)	-51.5%

Compound	INHIBITION
O=C(OCC1CCN(c2ccccc2)C1)c1cscn1 (stereo not given)	0.13%
CN1CCCCCC1C(=O)N1CCN(c2ccccc2C#N)CC1 (stereo not given)	60.4%
CC(C)c1ccc(NC(=O)Cn2cc(I)cn2)cc1	-19%
O=S(=O)(c1ccccc1)N1CCC2(CCCN2Cc2cccnc2)C1 (stereo not given)	-12%
CNS(=O)(=O)c1cc(C)c2[nH]c(=O)cc(C)c2c1	-73.5%
CN1CCCN(c2nccc(-c3cncnc3C3CCCCC3)n2)CC1	61.6%
Cn1cc(CNCCOc2ccc(F)c(F)c2)c(-c2cccnc2)n1	54.4%
CN(C(=O)Nc1ccncc1)C1CCN(c2ccccc2)C1=O (stereo not given)	51%
O=C(c1cscn1)N1CCO[C@H]2[C@@H](Oc3ccccn3)CC[C@@H]21	-20.9%
c1ccc(-c2cnc(CN3CCn4c(nnc4C4CC4)C3)o2)cc1	-8.02%
Cc1nc(CCCNC(=O)Nc2cc(F)cc(F)c2)n[nH]1	0.825%
CN1CCCC2(CCN(Cc3cncn3C3CCCCC3)C2)C1=O (stereo not given)	-28.7%
Cc1nccc(C(=O)NC(CN2CCCC2=O)c2ccccc2)n1 (stereo not given)	-66.1%
Cc1noc([C@@H]2CC[C@@H]3[C@@H](CCN3c3nnc(C)s3)O2)n1	-97.1%
CCN1CCN(C)C(=O)C12CCN(Cc1cccc(C)c1)CC2	41.8%
O=C(CCC(F)(F)F)N1CCCC2(CCC(=O)N(CC3CC3)C2)C1 (stereo not given)	-7.69%
OC1(CN2CCC(Oc3cccc(C(F)(F)F)c3)CC2)CNCCOC1 (stereo not given)	64.7%
COc1ccccc1COCC(O)CN(C)Cc1cccc(Cl)c1 (stereo not given)	-93.4%
O=C(c1cc(Cl)ccc1OC1CCN(C2CCCC2)CC1)N1CC(O)C1	-96%
CC(C)c1noc(CCCC(=O)N2CCN(S(C)(=O)=O)CC2)n1	-41.7%
CNC(=O)C1(c2cnccn2)CCCN1C(=O)c1cccc(C)n1 (stereo not given)	-80.1%
O=C(C(CNCc1cccc(O)c1)c1ccccc1)N1CCOCC1 (stereo not given)	-52.6%
O=C(NCC(F)F)c1ccc(S(=O)(=O)NCCc2ccncc2)cc1	16.5%
CN1CCOC(CNCCOc2cccc(C#N)c2)C1 (stereo not given)	-70.4%
